Results on nine compounds are retold here after PubChem BioAssay (NCI).

Some test systems named below: SR leukemia; RPMI-8226 leukemia; OVCAR-5 ovarian; OVCAR-4 ovarian; SK-OV-3 ovarian; IGROV1 ovarian; OVCAR-3 ovarian; HS 578T breast; NCI/ADR-RES ovarian; T-47D breast; BT-549 breast; MDA-MB-435 melanoma; SW-620 colon; MCF7 breast; HCT-116 colon; HCC-2998 colon; KM12 colon; OVCAR-8 ovarian.
Common to all, as to test: NCI-60 one-dose screen, 48 h (100 = growth as untreated, 0 = no growth, -100 = all killed)
Details in all cases: 10 µM unless noted

About 83,000 compounds went through this panel and 20% of them were active in at least one assay; those are over-represented in the sample as a whole.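 Treatment: one concentration, 48 hours, 96-well format. Scoring: percent growth, with anything below 10 considered active.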 Unmarked numbers belong to inactive results. Active and inactive are the calls of the source.

Take `Cc1nc2nc(SCC(=O)O)[nH]c2c(=O)[nH]1`: the growth with SR leukemia was 115%; with RPMI-8226 leukemia it was 96.9%; in the assay on OVCAR-5 ovarian, 104%; with OVCAR-4 ovarian it was 131%; with SK-OV-3 ovarian, 103%; with IGROV1 ovarian, 101%. The growth was 115% in the assay on OVCAR-3 ovarian; 99% with HS 578T breast; 105% in the assay with NCI/ADR-RES ovarian; 96.7% with T-47D breast; 97.2% in the assay on BT-549 breast; 107% in the assay on MDA-MB-435 melanoma. Also, the growth was 98.5% in the assay on SW-620 colon; 93.2% in the assay on MCF7 breast; 104% in the assay on HCT-116 colon; 101% in the assay with HCC-2998 colon; 105% in the assay on KM12 colon.

Consider `C=C1C(=O)O[C@H]2[C@H]1CC/C(COC(=O)NCCOCCOCC(=O)Nc1ccc(OC)c(C(N)=O)c1O)=C\CC[C@@]1(C)O[C@@H]21`, for which the growth is 7.91% (active) in the assay with SR leukemia; 16% in the assay with RPMI-8226 leukemia; 90.9% in the assay with OVCAR-5 ovarian; 71% in the assay with OVCAR-4 ovarian; 109% in the assay with SK-OV-3 ovarian; 24.7% in the assay with IGROV1 ovarian. In addition, the growth was 45.8% in the assay on OVCAR-3 ovarian; 90.1% with HS 578T breast; 94.6% with NCI/ADR-RES ovarian; 47.8% in the assay on T-47D breast; 68.6% with BT-549 breast; 53.7% with MDA-MB-435 melanoma. Moreover, the growth was 18.5% with SW-620 colon; 32% in the assay on MCF7 breast; 32.8% in the assay on HCT-116 colon; 90.4% in the assay on HCC-2998 colon; 95.2% with KM12 colon.

For the compound `C=C1C(=O)O[C@H]2[C@H]1CC/C(COC(=O)C(C)c1ccc(CC(C)C)cc1)=C\CC[C@@]1(C)O[C@@H]21` (some centres not stated), the growth in the assay with SR leukemia is -1.31% (active); in the assay with RPMI-8226 leukemia, -23% (active); in the assay on OVCAR-5 ovarian, 74.1%; in the assay with OVCAR-4 ovarian it was 8.73% (active); in the assay with SK-OV-3 ovarian, 102%; in the assay with IGROV1 ovarian it was -69% (active). For the same compound, the growth was 1.75% (active) in the assay on OVCAR-3 ovarian; -4.39% (active) in the assay with HS 578T breast; 14.6% in the assay on NCI/ADR-RES ovarian; -35% (active) in the assay on T-47D breast; -1.34% (active) in the assay on BT-549 breast; -11.7% (active) in the assay on MDA-MB-435 melanoma. Also, the growth in the assay on SW-620 colon is -60.1% (active); in the assay with MCF7 breast, 9.15% (active); with HCT-116 colon, -73.7% (active); with HCC-2998 colon, 72.2%; with KM12 colon it was 31.8%.

Turning to `Cc1cc2[nH]c(=O)c3c4ncccc4cn3c2cc1C`, the growth was -1.41% (active) in the assay on SR leukemia; 2.89% (active) in the assay on RPMI-8226 leukemia; 39.6% in the assay with OVCAR-8 ovarian; 87.4% with SK-OV-3 ovarian; 24.5% in the assay with IGROV1 ovarian; -21.7% (active) in the assay on OVCAR-3 ovarian. Besides, the growth in the assay on HS 578T breast was 101%; in the assay on NCI/ADR-RES ovarian, 34.3%; in the assay on T-47D breast it was 56.5%; in the assay with BT-549 breast, 105%; with MDA-MB-435 melanoma, 11.1%; in the assay with SW-620 colon, -26.9% (active). In addition, the growth in the assay on MCF7 breast is 11.6%; in the assay on HCT-116 colon, -77.1% (active); with HCC-2998 colon it was 13.7%; with KM12 colon, 25.1%.

As to `COc1cc(C(=O)c2cnc(-c3cccc4[nH]ccc34)[nH]2)cc(OC)c1OC`, the growth in the assay on SR leukemia was 13.9%; with RPMI-8226 leukemia, 15.8%; in the assay with OVCAR-5 ovarian, 50.1%; with OVCAR-4 ovarian, 38.9%; in the assay with SK-OV-3 ovarian it was 35.6%; with IGROV1 ovarian it was 26.6%. Besides, the growth with OVCAR-3 ovarian is -18.1% (active); in the assay with HS 578T breast it was 30.9%; in the assay with NCI/ADR-RES ovarian, 11.2%; in the assay with T-47D breast, 70.6%; in the assay with BT-549 breast, 40.2%; in the assay with MDA-MB-435 melanoma it was -34.8% (active). For the same compound, the growth in the assay with SW-620 colon was 19.7%; in the assay on MCF7 breast, 22.4%; in the assay with HCT-116 colon, -8.06% (active); in the assay on HCC-2998 colon, 20.9%; with KM12 colon, 4.18% (active).

Consider `COc1cc(C(=O)c2cnc(-c3c[nH]c4cccc(C)c34)[nH]2)cc(OC)c1OC`, for which the growth is 4.87% (active) with SR leukemia; 10% in the assay with RPMI-8226 leukemia; 46.5% in the assay on OVCAR-5 ovarian; 34.5% with OVCAR-4 ovarian; 41.1% in the assay with SK-OV-3 ovarian; 22.1% with IGROV1 ovarian. Moreover, the growth in the assay with OVCAR-3 ovarian is -49% (active); in the assay on HS 578T breast, 21.2%; in the assay with NCI/ADR-RES ovarian, 3.24% (active); in the assay on T-47D breast, 52.2%; in the assay with BT-549 breast, 38.3%; in the assay on MDA-MB-435 melanoma it was -43.5% (active). For the same compound, the growth was 18% with SW-620 colon; 17.7% in the assay with MCF7 breast; -10.4% (active) with HCT-116 colon; 20.1% in the assay with HCC-2998 colon; 0.911% (active) in the assay on KM12 colon.

Turning to `COc1cc(/C=C2\C(=O)Nc3ccc(Br)cc32)cc(OC)c1OC`, the growth in the assay on SR leukemia was 16.3%; with RPMI-8226 leukemia it was 52.2%; with OVCAR-5 ovarian, 96.8%; with OVCAR-4 ovarian it was 71.8%; in the assay with SK-OV-3 ovarian it was 88.3%; in the assay on IGROV1 ovarian it was 43%. The growth with OVCAR-3 ovarian is 60.3%; in the assay on HS 578T breast, 63%; in the assay on NCI/ADR-RES ovarian it was 42.7%; in the assay on T-47D breast, 53.2%; with BT-549 breast, 58.3%; in the assay on MDA-MB-435 melanoma, 21.2%. The growth is 36.1% in the assay with SW-620 colon; 24.2% in the assay on MCF7 breast; 37.3% in the assay on HCT-116 colon; 67.6% with HCC-2998 colon; 47.8% with KM12 colon.

For the compound `CCc1ccc(Oc2c(-c3ccc(OCc4ccc(Cl)cc4)cc3O)n[nH]c2C(F)(F)F)cc1`, the growth in the assay with SR leukemia is 12.7%; with RPMI-8226 leukemia, 1.99% (active); in the assay on OVCAR-5 ovarian, 85.9%; in the assay with OVCAR-4 ovarian, 16.5%; with SK-OV-3 ovarian it was 27%; with IGROV1 ovarian, 22%. Besides, the growth was 0.589% (active) in the assay with OVCAR-3 ovarian; 27.9% in the assay on HS 578T breast; 16.5% with NCI/ADR-RES ovarian; -2.85% (active) in the assay with T-47D breast; 34.7% in the assay on BT-549 breast; 7.72% (active) with MDA-MB-435 melanoma. For the same compound, the growth in the assay with SW-620 colon was 17.4%; in the assay on MCF7 breast, 4.9% (active); in the assay on HCT-116 colon, -5.05% (active); in the assay on HCC-2998 colon it was 62.2%; in the assay with KM12 colon, 19.5%.

As to `COc1ccc(CN2c3ccccc3CCc3ccccc32)cc1F`, the growth in the assay with SR leukemia is 11.6%; in the assay on RPMI-8226 leukemia it was 8.72% (active); with OVCAR-5 ovarian it was 40.7%; with OVCAR-4 ovarian, 42%; in the assay on SK-OV-3 ovarian, 38.4%; with IGROV1 ovarian it was 51.7%. Also, the growth in the assay with OVCAR-3 ovarian is -41.7% (active); with HS 578T breast, 30.2%; in the assay with NCI/ADR-RES ovarian, 11.1%; in the assay on T-47D breast it was 47.1%; in the assay on BT-549 breast, 54%; with MDA-MB-435 melanoma, -49.4% (active). Further, the growth with SW-620 colon is 20.5%; in the assay with MCF7 breast, 20.4%; in the assay on HCT-116 colon, 2.32% (active); in the assay with HCC-2998 colon, 30.7%; in the assay on KM12 colon, 16.5%.
